molecular target: PUM1 PUF domain R5-RYS (Homo sapiens, UniProt Q14671 828-1176, C1007R;R1008Y;Q1011S); experiment: yeast three-hybrid, YBZ-1, SC-Leu-His + 0.5 mM 3-AT, 4 days; settings: tags: N-Gal4 AD-HA kept; label: inside an RPR1-promoter hybrid RNA with tandem MS2 sites; ssRNA
Outline: (§1)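 Sequencing with Illumina followed PCR amplification of the repeat regions from transformants grown four days on SC-Leu (input) or SC-Leu-His + 0.5 mM 3-AT (selection). The transformants were strain YBZ-1 with a LexA–MS2 coat fusion and a HIS3 reporter, carrying Pumilio-1 PUF domain libraries and matching RNA elements. The interaction score is the log change in variant frequency from input to selection, computed in log2 with a pseudocount of 1 for absent variants.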

PUM1 PUF domain R5-RYS, sequence (Q14671 828-1176 C1007R/R1008Y/Q1011S): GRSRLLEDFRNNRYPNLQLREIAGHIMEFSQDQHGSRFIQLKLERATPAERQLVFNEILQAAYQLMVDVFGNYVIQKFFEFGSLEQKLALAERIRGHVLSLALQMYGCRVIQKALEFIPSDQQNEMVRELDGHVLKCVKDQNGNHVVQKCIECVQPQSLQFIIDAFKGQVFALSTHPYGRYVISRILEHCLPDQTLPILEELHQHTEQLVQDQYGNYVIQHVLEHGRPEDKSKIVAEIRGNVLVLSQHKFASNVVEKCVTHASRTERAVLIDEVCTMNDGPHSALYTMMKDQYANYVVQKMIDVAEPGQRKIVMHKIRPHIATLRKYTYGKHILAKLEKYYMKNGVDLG

Compared with “GGCUAGAACUAGUGGAUCCCCCGGCGCCCGGCGGCUCGAGCCCGGGUAAGUGUAAAUAGUCUGCAUGCCGCCGGGCGCCAUGCCUGCAGGUCGACUCUAGAAAACAUG”, “GGCUAGAACUAGUGGAUCCCCCGGCGCCCGGCGGCUCGAGCCCGGGUAAGUGUUAAUAGUCUGCAUGCCGCCGGGCGCCAUGCCUGCAGGUCGACUCUAGAAAACAUG” is lower in binding signal: 3.42 log2 enrichment (interaction score) for the first, 3.23 log2 enrichment (interaction score) for the second.

For “GGCUAGAACUAGUGGAUCCCCCGGCGCCCGGCGGCUCGAGCCCGGGUAAGUGUCAAUAGUCUGCAUGCCGCCGGGCGCCAUGCCUGCAGGUCGACUCUAGAAAACAUG”, the binding signal was 5.4 log2 enrichment (interaction score).

molecular target: PUM1 PUF domain R4-SPA (Homo sapiens, UniProt Q14671 828-1176, N971S;H972P;Q975A); experiment: as above; settings: tags: N-Gal4 AD-HA kept; label: inside an RPR1-promoter hybrid RNA with tandem MS2 sites; ssRNA
Outline: as §1

PUM1 PUF domain R4-SPA, sequence (Q14671 828-1176 N971S/H972P/Q975A): as the sequence (Q14671 828-1176 C1007R/R1008Y/Q1011S) above, with N144S, H145P, Q148A, R180C, Y181R, S184Q counted along it

First: GGCUAGAACUAGUGGAUCCCCCGGCGCCCGGCGGCUCGAGCCCGGGUAAGUGUACAUAGUCUGCAUGCCGCCGGGCGCCAUGCCUGCAGGUCGACUCUAGAAAACAUG
Second: GGCUAGAACUAGUGGAUCCCCCGGCGCCCGGCGGCUCGAGCCCGGGUAAGUGUAUAUAGUCUGCAUGCCGCCGGGCGCCAUGCCUGCAGGUCGACUCUAGAAAACAUG
The binding signal of the first is lower: 1.59 log2 enrichment (interaction score) for the first, 3.25 log2 enrichment (interaction score) for the second.

With “GGCUAGAACUAGUGGAUCCCCCGGCGCCCGGCGGCUCGAGCCCGGGUAAGUGUAAAUAGUCUGCAUGCCGCCGGGCGCCAUGCCUGCAGGUCGACUCUAGAAAACAUG” the binding signal was 3.03 log2 enrichment (interaction score).

molecular target: PUM1 PUF domain R5-RFL (Homo sapiens, UniProt Q14671 828-1176, C1007R;R1008F;Q1011L); experiment: as above; settings: tags: N-Gal4 AD-HA kept; label: inside an RPR1-promoter hybrid RNA with tandem MS2 sites; ssRNA
Outline: as §1

PUM1 PUF domain R5-RFL, sequence (Q14671 828-1176 C1007R/R1008F/Q1011L): as the sequence (Q14671 828-1176 C1007R/R1008Y/Q1011S) above, with Y181F, S184L counted along it

Going from “GGCUAGAACUAGUGGAUCCCCCGGCGCCCGGCGGCUCGAGCCCGGGUAAGUGUAAAUAGUCUGCAUGCCGCCGGGCGCCAUGCCUGCAGGUCGACUCUAGAAAACAUG” to “GGCUAGAACUAGUGGAUCCCCCGGCGCCCGGCGGCUCGAGCCCGGGUAAGUGUUAAUAGUCUGCAUGCCGCCGGGCGCCAUGCCUGCAGGUCGACUCUAGAAAACAUG”, the binding signal rises from 3.51 log2 enrichment (interaction score) to 4.97 log2 enrichment (interaction score).

In the case of “GGCUAGAACUAGUGGAUCCCCCGGCGCCCGGCGGCUCGAGCCCGGGUAAGUGUCAAUAGUCUGCAUGCCGCCGGGCGCCAUGCCUGCAGGUCGACUCUAGAAAACAUG”, the binding signal is reported as 4.06 log2 enrichment (interaction score).

From article PMC8384837, “Expanding the binding specificity for RNA recognition by a PUF domain”
